Data: PubChem BioAssay (NCATS)
Results filed as inconclusive are left out. Active and inactive are the calls of the source. Unless noted, the call rests on the fitted dose curve; in most records, active means well fitted curve in the direction sought with a large enough effect; inconclusive means small, poorly fitted or top-dose-only effect, or another doubt; inactive means no such curve, though single readings can be large; an effect the other way counts as inactive or inconclusive.

Columns and labels:
[1] = target: Atrial natriuretic peptide receptor 1 (Homo sapiens) (UniProt P16066); experiment: Natriuretic polypeptide receptor (hNpr1) antagonism - Pilot screen (AID 1347049; calls by dose curve;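 further: agonist-evoked cGMP luminescence read 20 min after hNppA addition; series mostly up to about 58 µM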)
Atrial natriuretic peptide receptor 1 (Homo sapiens), sequence (P16066 whole entry, looked up): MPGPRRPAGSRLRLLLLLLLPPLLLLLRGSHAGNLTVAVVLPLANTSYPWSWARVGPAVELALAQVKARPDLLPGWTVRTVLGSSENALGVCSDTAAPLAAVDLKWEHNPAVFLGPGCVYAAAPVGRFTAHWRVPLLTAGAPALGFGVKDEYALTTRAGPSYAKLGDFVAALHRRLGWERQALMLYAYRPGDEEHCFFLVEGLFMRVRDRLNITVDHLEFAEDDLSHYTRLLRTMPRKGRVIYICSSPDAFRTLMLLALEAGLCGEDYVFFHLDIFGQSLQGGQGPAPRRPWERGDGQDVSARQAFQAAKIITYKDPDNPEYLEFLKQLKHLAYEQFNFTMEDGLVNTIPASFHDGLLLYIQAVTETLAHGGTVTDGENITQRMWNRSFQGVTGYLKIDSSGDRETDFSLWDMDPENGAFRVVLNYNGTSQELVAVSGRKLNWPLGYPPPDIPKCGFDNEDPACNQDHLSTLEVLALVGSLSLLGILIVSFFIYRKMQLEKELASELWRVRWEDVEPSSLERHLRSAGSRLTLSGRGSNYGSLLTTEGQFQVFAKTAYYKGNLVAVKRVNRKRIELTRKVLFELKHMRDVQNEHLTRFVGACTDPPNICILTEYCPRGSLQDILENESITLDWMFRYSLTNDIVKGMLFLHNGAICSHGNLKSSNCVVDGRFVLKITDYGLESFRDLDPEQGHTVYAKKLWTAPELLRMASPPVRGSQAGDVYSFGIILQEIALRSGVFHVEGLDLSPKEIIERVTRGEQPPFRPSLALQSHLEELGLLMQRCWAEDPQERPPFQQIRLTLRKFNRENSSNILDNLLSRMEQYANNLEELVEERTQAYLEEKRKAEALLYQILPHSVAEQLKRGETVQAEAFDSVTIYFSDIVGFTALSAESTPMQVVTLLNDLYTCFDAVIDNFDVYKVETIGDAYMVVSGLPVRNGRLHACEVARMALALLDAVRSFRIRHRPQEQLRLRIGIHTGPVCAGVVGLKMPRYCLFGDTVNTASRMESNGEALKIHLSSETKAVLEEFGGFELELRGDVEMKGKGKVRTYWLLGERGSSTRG
How it was run: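 Readout is cGMP-driven firefly luciferase luminescence in HEK293 cells carrying hNpr1 and a PDE5-domain GloSensor, read before and 20 min after 0.1 nM hNppA stimulation. Cells had 2% substrate reagent for 2 h and test compound for 30 min.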

[2] = target: Atrial natriuretic peptide receptor 2 (Homo sapiens) (UniProt P20594); experiment: Natriuretic polypeptide receptor (hNpr2) antagonism - Pilot subtype selectivity assay (AID 1347050; calls by dose curve)
Atrial natriuretic peptide receptor 2 (Homo sapiens), sequence (P20594 whole entry, looked up): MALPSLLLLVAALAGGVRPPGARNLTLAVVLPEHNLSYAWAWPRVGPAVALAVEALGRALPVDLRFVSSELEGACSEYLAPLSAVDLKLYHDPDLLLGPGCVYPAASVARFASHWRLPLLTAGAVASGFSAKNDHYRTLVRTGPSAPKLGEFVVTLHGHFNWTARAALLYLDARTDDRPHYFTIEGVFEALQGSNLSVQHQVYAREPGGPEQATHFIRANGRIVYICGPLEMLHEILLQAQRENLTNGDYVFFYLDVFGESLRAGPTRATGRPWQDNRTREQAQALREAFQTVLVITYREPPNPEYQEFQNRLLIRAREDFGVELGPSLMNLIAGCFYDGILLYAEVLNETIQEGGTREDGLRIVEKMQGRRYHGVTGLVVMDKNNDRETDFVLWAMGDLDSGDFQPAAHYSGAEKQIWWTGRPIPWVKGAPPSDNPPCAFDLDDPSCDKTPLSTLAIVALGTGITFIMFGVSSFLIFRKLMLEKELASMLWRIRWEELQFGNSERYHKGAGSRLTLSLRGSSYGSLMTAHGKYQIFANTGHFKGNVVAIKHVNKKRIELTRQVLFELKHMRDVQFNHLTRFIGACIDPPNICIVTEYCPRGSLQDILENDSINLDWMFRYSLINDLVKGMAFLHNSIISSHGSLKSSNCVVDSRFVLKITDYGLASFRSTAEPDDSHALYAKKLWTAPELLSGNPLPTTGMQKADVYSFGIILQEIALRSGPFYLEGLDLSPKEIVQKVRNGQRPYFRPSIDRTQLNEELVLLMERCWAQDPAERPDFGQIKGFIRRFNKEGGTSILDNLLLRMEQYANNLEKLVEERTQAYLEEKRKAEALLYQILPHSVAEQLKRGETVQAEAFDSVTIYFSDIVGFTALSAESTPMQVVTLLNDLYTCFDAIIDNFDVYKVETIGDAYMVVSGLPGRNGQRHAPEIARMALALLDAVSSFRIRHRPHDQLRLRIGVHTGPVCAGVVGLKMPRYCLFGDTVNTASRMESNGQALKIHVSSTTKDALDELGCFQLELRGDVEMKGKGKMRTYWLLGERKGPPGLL
How it was run: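 Pilot selectivity screen against hNpr2: HEK293 cGMP-sensor cells are treated with LOPAC1280 compounds, then with hNppC peptide at 1 nM final. The cGMP-driven luminescence change over 20 min at room temperature is the read-out.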

[3] = NS1 protein of Zika virus - qHTS assay to identify small molecule inhibitors in human HEK 293 cells (AID 1347053); further: series mostly up to about 46 µM; nearly all actives have a fitted effect of over 55% in size
How it was run: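 HEK 293 cells pretreated with compound for 1 h, then infected with ZIKV MR766 (MOI 0.5) for 24 h at 37 C. NS1 detected by TR-FRET with two anti-NS1 antibodies; normalized to uninfected (0%) and infected (100%) wells.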

[4] = target: T1, Tyrosine-protein phosphatase non-receptor type substrate 1 (Homo sapiens) + Leukocyte surface antigen CD47 (Homo sapiens) (UniProt P78324+Q08722); experiment: CD47-SIRPalpha protein protein interaction - LANCE assay qHTS validation (AID 1347057; active means well fitted curve in the direction sought with a large enough effect in the signal ratio, with a control signal flat, not every such curve was filed as active; the % refers to the signal ratio; further: series mostly up to about 38 µM)
T1 sequence (P78324 whole entry, looked up): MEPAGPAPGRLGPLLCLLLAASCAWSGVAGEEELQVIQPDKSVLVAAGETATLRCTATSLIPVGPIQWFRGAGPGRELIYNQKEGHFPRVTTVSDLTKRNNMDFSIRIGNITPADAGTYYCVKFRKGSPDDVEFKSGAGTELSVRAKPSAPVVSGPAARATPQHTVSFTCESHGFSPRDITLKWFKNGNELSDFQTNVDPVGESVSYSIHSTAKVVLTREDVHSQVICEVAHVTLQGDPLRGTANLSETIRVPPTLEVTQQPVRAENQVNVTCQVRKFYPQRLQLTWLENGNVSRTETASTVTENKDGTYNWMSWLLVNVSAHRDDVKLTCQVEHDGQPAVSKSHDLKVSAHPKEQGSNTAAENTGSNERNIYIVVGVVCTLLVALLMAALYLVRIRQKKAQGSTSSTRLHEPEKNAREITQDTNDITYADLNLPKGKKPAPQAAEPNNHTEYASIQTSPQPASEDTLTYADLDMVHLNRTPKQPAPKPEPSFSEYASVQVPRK
T1 sequence (Q08722 whole entry, looked up): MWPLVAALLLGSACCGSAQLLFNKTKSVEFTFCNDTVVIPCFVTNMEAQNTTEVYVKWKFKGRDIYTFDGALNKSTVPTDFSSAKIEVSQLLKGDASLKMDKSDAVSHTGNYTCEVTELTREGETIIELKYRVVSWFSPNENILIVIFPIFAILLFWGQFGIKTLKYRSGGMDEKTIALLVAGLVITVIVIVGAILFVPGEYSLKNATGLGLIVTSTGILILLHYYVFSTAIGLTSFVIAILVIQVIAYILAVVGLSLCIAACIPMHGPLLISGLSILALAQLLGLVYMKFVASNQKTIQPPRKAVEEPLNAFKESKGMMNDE
How it was run: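 First, His-tagged CD47 and Eu-labelled anti-His antibody met the compound for 30 min; next, site-specifically biotinylated SIRPalpha was added for 30 min; finally streptavidin-APC was added before reading the TR-FRET ratio.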

[5] = target: T1, Tyrosine-protein phosphatase non-receptor type substrate 1 (Homo sapiens) + Leukocyte surface antigen CD47 (Homo sapiens); experiment: CD47-SIRPalpha protein protein interaction - HTRF assay qHTS validation (AID 1347058; active means well fitted curve in the direction sought with a large enough effect in the signal ratio, not every such curve was filed as active; the % refers to the signal ratio;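 further: recombinant soluble extracellular CD47 with His tag and biotinylated SIRPalpha domains; series mostly up to about 38 µM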)
How it was run: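 TR-FRET read (Ch1/Ch2 ratio) of soluble extracellular CD47 and Avi-biotinylated SIRPalpha domains in PBS pH 7.4 with 0.05% IGEPAL; 7-point compound titration. Sequential 30 min room-temperature steps; non-biotinylated SIRPalpha as control inhibitor.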

[6] = target: T1, Tyrosine-protein phosphatase non-receptor type substrate 1 (Homo sapiens) + Leukocyte surface antigen CD47 (Homo sapiens); experiment: CD47-SIRPalpha protein protein interaction - Alpha assay qHTS validation (AID 1347059);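 further: bead proximity luminescence from CD47 binding SIRPalpha after compound preincubation with SIRPalpha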
How it was run: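 Binding is measured by AlphaScreen proximity: Ni-NTA acceptor beads capture His-CD47, streptavidin donor beads capture biotin-SIRPalpha. Each of three additions (SIRPalpha with compound, CD47, beads) incubates 30 min at room temperature protected from light.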

[7] = target: Parathyroid hormone/parathyroid hormone-related peptide receptor (Homo sapiens) (UniProt Q03431); experiment: qHTS for PTHR1 Agonists: Optimization Screen against the NCGC LOPAC library (AID 1347079);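 further: GloSensor cAMP luminescence in HEK-293 GP2 cells expressing human PTHR1 with IBMX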
Parathyroid hormone/parathyroid hormone-related peptide receptor (Homo sapiens), sequence (Q03431 whole entry, looked up): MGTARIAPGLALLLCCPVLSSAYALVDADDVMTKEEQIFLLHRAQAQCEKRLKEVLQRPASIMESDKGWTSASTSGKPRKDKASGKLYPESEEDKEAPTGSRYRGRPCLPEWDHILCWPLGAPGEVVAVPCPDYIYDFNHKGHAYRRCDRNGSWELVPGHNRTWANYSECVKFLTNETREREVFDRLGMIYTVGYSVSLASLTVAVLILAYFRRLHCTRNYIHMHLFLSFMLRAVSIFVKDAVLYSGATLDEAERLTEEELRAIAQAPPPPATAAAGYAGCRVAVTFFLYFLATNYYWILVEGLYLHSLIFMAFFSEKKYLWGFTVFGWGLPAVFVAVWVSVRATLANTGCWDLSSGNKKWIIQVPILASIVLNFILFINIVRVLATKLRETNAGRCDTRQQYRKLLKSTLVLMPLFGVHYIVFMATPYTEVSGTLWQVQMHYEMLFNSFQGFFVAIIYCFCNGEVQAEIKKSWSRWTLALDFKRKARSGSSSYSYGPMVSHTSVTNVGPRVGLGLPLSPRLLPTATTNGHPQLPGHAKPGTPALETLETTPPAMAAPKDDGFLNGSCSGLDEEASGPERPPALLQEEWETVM
How it was run: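 Agonist readout: GloSensor cAMP luminescence, read after 15 min at room temperature. HEK-293-derived GP2 line carries PTHR1; compounds tested as a titration for 1 hr at 37C in presence of IBMX. M-PTH (1-15) served as control.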

[8] = qHTS for Inhibitors of the Functional Ribonucleoprotein Complex (vRNP) of Lassa (LASV) Arenavirus: LASV Primary Screen - GLuc reporter signal (AID 1347082; calls by dose curve; tested in HEK293 reporter line; further: series mostly up to about 57 µM; nearly all actives have a fitted effect of over 60% in size)
[9] = qHTS for Inhibitors of the Functional Ribonucleoprotein Complex (vRNP) of Lassa (LASV) Arenavirus: Viability assay - alamar blue signal for LASV Primary Screen (AID 1347083; calls by dose curve; tested in HEK293 reporter line; further: series mostly up to about 57 µM; nearly all actives have a fitted effect of over 80% in size)
[10] = qHTS for Inhibitors of the Functional Ribonucleoprotein Complex (vRNP) of Lymphocytic Choriomeningitis Arenaviruses (LCMV): Viability assay - alamar blue signal for LCMV Primary Screen (AID 1347085; calls by dose curve; tested in HEK293 reporter line; further: series mostly up to about 57 µM; nearly all actives have a fitted effect of over 80% in size)
[11] = target: Nucleoprotein (Lymphocytic choriomeningitis virus (strain Armstrong)) (UniProt P09992); experiment: qHTS for Inhibitors of the Functional Ribonucleoprotein Complex (vRNP) of Lymphocytic Choriomeningitis Arenaviruses (LCMV): LCMV Primary Screen - GLuc reporter signal (AID 1347086; calls by dose curve; further: series mostly up to about 57 µM; nearly all actives have a fitted effect of over 70% in size)
Nucleoprotein (Lymphocytic choriomeningitis virus (strain Armstrong)), sequence (P09992 whole entry, looked up): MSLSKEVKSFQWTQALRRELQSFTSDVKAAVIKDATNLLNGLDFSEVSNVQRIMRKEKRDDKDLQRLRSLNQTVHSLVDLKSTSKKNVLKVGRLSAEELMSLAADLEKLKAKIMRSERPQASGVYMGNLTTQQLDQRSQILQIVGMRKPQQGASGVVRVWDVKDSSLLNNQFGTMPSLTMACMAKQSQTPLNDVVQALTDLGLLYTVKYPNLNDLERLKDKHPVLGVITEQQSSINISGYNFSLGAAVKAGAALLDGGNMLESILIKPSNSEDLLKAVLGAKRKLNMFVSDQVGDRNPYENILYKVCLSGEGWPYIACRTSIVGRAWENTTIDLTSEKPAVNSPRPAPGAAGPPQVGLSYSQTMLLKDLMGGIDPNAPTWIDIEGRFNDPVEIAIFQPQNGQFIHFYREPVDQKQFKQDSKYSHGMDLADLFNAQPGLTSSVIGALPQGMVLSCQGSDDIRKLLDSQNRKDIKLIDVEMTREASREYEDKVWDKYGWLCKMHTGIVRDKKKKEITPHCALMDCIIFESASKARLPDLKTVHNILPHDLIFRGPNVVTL

[12] = qHTS of pediatric cancer cell lines to identify multiple opportunities for drug repurposing: Primary screen for TC32 cells (AID 1347089); further: nearly all actives have a fitted effect of over 60% in size
How it was run: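 Luminescent ATP read-out (CellTiter-Glo) of metabolically active TC32 cells after 48 h exposure. Concentration-response curves came from 11-point (MIPE, 0.78 nM–46 µM) or 8-point (NPC, 0.59 nM–46 µM) primary titrations; follow-up used 11 points.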

[13] = qHTS of pediatric cancer cell lines to identify multiple opportunities for drug repurposing: Primary screen for SJ-GBM2 cells (AID 1347091)
How it was run: (§1)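 Cell viability, CellTiter-Glo luminescence; 500-1,000 cells/well, 8- or 11-point titration, 48 h compound exposure at 37 degrees C, 5% CO2. Controls: DMSO neutral, bortezomib 2.3 µM final as positive.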

[14] = qHTS of pediatric cancer cell lines to identify multiple opportunities for drug repurposing: Primary screen for A673 cells (AID 1347092); further: nearly all actives have a fitted effect of over 45% in size
How it was run: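 Cell viability of A673 measured by CellTiter-Glo ATP luminescence after 48 hours compound exposure. Dilution series spanned 0.78 nM to 46 µM (MIPE, 11-point) or 0.59 nM to 46 µM (NPC, 8-point); bortezomib 2.3 uM positive control.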

[15] = qHTS of pediatric cancer cell lines to identify multiple opportunities for drug repurposing: Primary screen for SK-N-MC cells (AID 1347093); further: series mostly up to about 46 µM
How it was run: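 Metabolically active cells were quantified by ATP-dependent luminescence (CellTiter-Glo, 15 min at room temperature) following 48 h treatment. Cells had been plated at 500-1,000 per well and settled for 5 h beforehand.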

[16] = qHTS of pediatric cancer cell lines to identify multiple opportunities for drug repurposing: Primary screen for BT-37 cells (AID 1347094); further: series mostly up to about 57 µM
How it was run: (§2)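 Following a 5-hour attachment period, cells at 500-1,000/well received compounds and were cultured for 48 hours. CellTiter-Glo was added and luminescence read to estimate viable, metabolically active cells.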

[17] = qHTS of pediatric cancer cell lines to identify multiple opportunities for drug repurposing: Primary screen for NB-EBc1 cells (AID 1347095)
How it was run: as §2

[18] = qHTS of pediatric cancer cell lines to identify multiple opportunities for drug repurposing: Primary screen for U-2 OS cells (AID 1347096); further: nearly all actives have a fitted effect of over 50% in size
How it was run: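 Cells (500-1,000/well) rested 5 h, then received compounds for 48 h; metabolically active cells were measured by CellTiter-Glo luminescence. Final concentrations spanned up to 46 µM (MIPE, 11-point) or 0.59 nM-46 µM (NPC, 8-point) in primary screens, 11-point in follow-ups.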

[19] = qHTS of pediatric cancer cell lines to identify multiple opportunities for drug repurposing: Primary screen for Saos-2 cells (AID 1347097); further: nearly all actives have a fitted effect of over 40% in size
How it was run: as §2

[20] = qHTS of pediatric cancer cell lines to identify multiple opportunities for drug repurposing: Primary screen for DAOY cells (AID 1347090); further: series mostly up to about 46 µM; nearly all actives have a fitted effect of over 55% in size
How it was run: as §1

Measured: Potency

O=C(O)c1nn(Cc2ccc(Cl)cc2Cl)c2ccccc12
not listed: [20]
inactive: all other assays above

ClCCCN1CCN(c2cccc(Cl)c2)CC1
not listed: [1] | [2] | [4] | [5] | [6] | [7]
inactive: all other assays above

C[C@@H]1CC[C@H]2[C@@H](C)C(=O)O[C@@H]3O[C@@]4(C)CC[C@@H]1[C@]32OO4
not listed: [1] | [2] | [4] | [5] | [6] | [7] | [15] | [19]
inactive: all other assays above

COc1ccc(C(=O)N2CCCC2=O)cc1
not listed: [12] | [15] | [17] | [20]
inactive: all other assays above

NC(=O)CN1CCCC1=O
not listed: [12] | [14]
inactive: all other assays above

CC[C@H]1C[C@H]2[C@@H]3CCC4=CC(=O)CC[C@@H]4[C@H]3CC[C@]2(C)[C@H]1O
not listed: [1] | [2] | [4] | [5] | [6] | [7] | [15]
inactive: all other assays above

CN1CCc2cc(Cl)c(O)cc2[C@H]2c3ccccc3CC[C@@H]21
not listed: [1] | [2] | [4] | [5] | [6] | [7] | [16] | [17]
inactive: all other assays above

CN1C[C@@H](NS(=O)(=O)N(C)C)C[C@@H]2c3cccc4c3c(cn4C)C[C@H]21
not listed: [1] | [2] | [4] | [5] | [6] | [7]
inactive: all other assays above

CCC(=O)OC1(c2ccccc2)CCN(C)CC1
not listed: [1] | [2] | [4] | [5] | [6] | [7]
inactive: all other assays above

Cc1nnc2n1-c1sc(CCC(=O)N3CCOCC3)cc1C(c1ccccc1Cl)=NC2
not listed: [1] | [2] | [4] | [5] | [6] | [7]
inactive: all other assays above

COP(=S)(OC)Oc1ccc(S(N)(=O)=O)cc1
not listed: [1] | [2] | [4] | [5] | [6] | [7]
inactive: all other assays above

CCN(Cc1ccc(Cl)nc1)/C(=C/[N+](=O)[O-])NC
not listed: [1] | [2] | [4] | [5] | [6] | [7]
inactive: all other assays above

COc1ccc(OC)c(CC(C)N)c1 (stereo not given)
not listed: [1] | [2] | [4] | [5] | [6] | [7] | [17]
inactive: all other assays above

O=C(CCCN1CCC(n2c(=O)[nH]c3ccccc32)CC1)c1ccc(F)cc1
not listed: [1] | [2] | [4] | [5] | [6] | [7]
inactive: all other assays above

Cc1ncc2n1-c1ccc(Cl)cc1C(c1ccccc1F)=NC2
not listed: [1] | [2] | [4] | [5] | [6] | [7] | [16] | [17]
inactive: all other assays above

O=c1[nH]c2cc(Cl)ccc2n1C1CCNCC1
not listed: [1] | [2] | [4] | [5] | [6] | [7]
inactive: all other assays above

O=C(N[C@H]1N=C(c2ccccc2F)c2cccc3c2N(CC3)C1=O)c1cc2ccccc2[nH]1
not listed: [1] | [2] | [4] | [5] | [6] | [7] | [17]
inactive: all other assays above
